Drawing on PubChem BioAssay AID2472 (National Center for Advancing Translational Sciences (NCATS), 2010), this text covers activity change, negative = inhibition for 60 molecules.

Out of some 290,000 compounds screened, about 2,000 (0.69%) were called active. For the sample, actives were picked, then their nearest neighbours and some compounds at random. A number with no mark means an inactive call. Cut-off read from the data, not from the text of the source: active = activity change below about -30%; inactive = the rest, inconclusive results apart.
% is set by controls: 0 for no effect and ±100 for the full control effect.

This experiment is described as follows: qHTS Assay for Inhibitors of Fructose-1,6-bisphosphate Aldolase from Giardia Lamblia: Coupling assay counterscreen. The conditions noted are these: coupling enzyme system counterscreen, AmpLite Red fluorescence; at 58.2 µM (top of the series). In short, it runs like this:
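Compounds tested against the coupling enzymes alone at 57.5 uM final; readout was AmpLite Red fluorescence (525/598 nm) after 20 min at RT.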
For `CCCCC/C=C\C/C=C\C/C=C\CCCCC(=O)NCC(=O)O`, the activity change, negative = inhibition is 4.26%.

In the case of `COc1cccc(-c2cc(NCCc3c[nH]c4ccc(OC)cc34)ncn2)c1`, the activity change, negative = inhibition was -31% (active).

Consider `Cc1ccc(/C=C(\C#N)C(=O)Nc2cccc3ncccc23)o1`, for which the activity change, negative = inhibition was -39% (active).

For `Cc1cccc(OCC(=O)NCCNC(=O)c2cccnc2)c1`, the activity change, negative = inhibition was 0.0752%.

For the molecule `CN(CCOc1ccccc1)C(=O)c1cc(COc2c(F)cccc2F)on1`, the activity change, negative = inhibition is -0.542%.

`C[C@H]1Cc2c(-c3ccccc3)nc3c(c2CO1)CN(S(=O)(=O)c1ccc(Cl)c2nonc12)CC3`: the activity change, negative = inhibition was 2.12%.

Turning to `O=C(N/N=C/c1c[nH]c2ccccc12)c1ccccc1O`, the activity change, negative = inhibition is 1.26%.

As for `O=C1c2ccccc2C(=O)N1c1cccc2ccccc12`, the activity change, negative = inhibition was 2.72%.

For `COc1ccc(C2Nc3ccccc3C(=O)N2c2ccc(F)cc2)cc1Cn1nnc2ccccc21` (stereo not given), the activity change, negative = inhibition was 2.84%.

With `N#CC1=C(N)Oc2[nH]c(=S)[nH]c(=O)c2C12C(=O)Nc1ccccc12` (stereo not given), the activity change, negative = inhibition is -33.1% (active).

As for `Cc1c(C)c2ccc(OCC(=O)N3CCN(c4cccc(Cl)c4)CC3)cc2oc1=O`, the activity change, negative = inhibition was 1.47%.

As for `CNC(=O)N1c2ccccc2C=Cc2ccccc21`, the activity change, negative = inhibition was -0.0842%.

Take `COc1c(O)c2c(=O)cc(OC)c3c4c(OC)cc(=O)c5c(O)c(OC)c6c(c(c1C[C@@](C)(O)[C@H]6C(C)=O)c23)c54`: the activity change, negative = inhibition was -12.5%.

For `CNS(=O)(=O)c1ccc(NC(=O)Nc2ccc3c(c2)OCO3)cc1`, the activity change, negative = inhibition is -1.22%.

For `Cc1ccccc1NC(=O)N1CCCC1C(=O)NCc1ccccc1` (stereo not given), the activity change, negative = inhibition was 2.24%.

As for `COc1ccc(N=C(C)c2sc3ccccc3c2O)cc1`, the activity change, negative = inhibition was -5.39%.

`Cc1cc(Br)ccc1NC(=S)NC1CCCC1`: the activity change, negative = inhibition was 2.32%.

Regarding `COC(=O)c1cc2c(ccn2C)n1C`, the activity change, negative = inhibition was -5.9%.

As to `CCOC(=O)c1ccccc1C(=O)N1CCOCCOCCOCC1`, the activity change, negative = inhibition is -0.445%.

In the case of `COc1ccc(OC)c(C(c2nnnn2C(C)(C)C)N2CCc3ccccc3C2)c1` (stereo not given), the activity change, negative = inhibition was -0.0178%.

Turning to `O=C(Nc1cc(C(=O)Nc2ccc(S(=O)(=O)O)cc2)cc(C(=O)Nc2ccc(S(=O)(=O)O)cc2)c1)Nc1cc(C(=O)Nc2ccc(S(=O)(=O)O)cc2)cc(C(=O)Nc2ccc(S(=O)(=O)O)cc2)c1`, the activity change, negative = inhibition is 4.94%.

As for `C=CCc1ccccc1OCC(=O)N/N=C/c1ccccc1OCC`, the activity change, negative = inhibition was -30.1% (active).

On to `CN1CCN(/N=C2/C(=O)Nc3ccc([N+](=O)[O-])cc32)CC1`, for which the activity change, negative = inhibition is -19.1%.

As to `COc1ccc(C=Nc2cccc3ncccc23)cc1`, the activity change, negative = inhibition was -34.4% (active).

Consider `CCCCn1c(SCC(=O)NCC2CCCO2)nc2ccc(N3CCOCC3)cc2c1=O` (stereo not given), for which the activity change, negative = inhibition is -43.6% (active).

For `COc1ccc2oc(=O)c(C(=O)NCc3ccccn3)cc2c1`, the activity change, negative = inhibition is -2.85%.

As to `c1ccc2cc3c(NCCN4CCOCC4)ccnc3cc2c1`, the activity change, negative = inhibition is -52.2% (active).

Regarding `CCn1nccc1C(=O)Nc1ccc(Cl)c(Cl)c1`, the activity change, negative = inhibition is 0.939%.

Take `Cc1[nH][nH]c(=O)c1C(c1ccc2c(c1)OCO2)c1c(C)[nH][nH]c1=O`: the activity change, negative = inhibition was -3.39%.

With `O=C(NC1CC1)C1=C[C@H](c2c[nH]c3ccccc23)C[C@H](OCc2ccc(CO)cc2)O1`, the activity change, negative = inhibition is -9.68%.

Consider `CC(C)(C)c1ccc(NC(=O)NCc2ccco2)cc1`, for which the activity change, negative = inhibition was -0.174%.

As to `CCOc1cc(-c2cc(-c3ccc(NC(C)=O)cc3)nc(N)c2C#N)ccc1O`, the activity change, negative = inhibition was -0.764%.

`CCOC(=O)c1ccccc1CN1C(=O)c2ccccc2S1(=O)=O`: the activity change, negative = inhibition was -1.95%.

For the molecule `Cc1cccc(OCCC(=O)Nc2ccccc2C(N)=O)c1`, the activity change, negative = inhibition is -1.3%.

Turning to `CC(C)C1=CC2=CC[C@@H]3[C@](C)(CO)CCC[C@]3(C)C2CC1` (stereo not given in full), the activity change, negative = inhibition was -1.26%.

Take `CCOC(=O)C1=C(C(=O)OCC)C(C(=O)OCC)N(S(=O)(=O)C(F)(F)F)c2ccccc21` (stereo not given): the activity change, negative = inhibition is 0.565%.

With `COC(=O)c1ccc(CNC(=O)C2CCC(=O)N(Cc3ccccn3)C2)cc1` (stereo not given), the activity change, negative = inhibition is 0.556%.

For `COC(=O)C/C=C/[C@@H](C)[C@H](NC(=O)OCC(Cl)(Cl)Cl)c1ccccc1`, the activity change, negative = inhibition is -1.95%.

In the case of `O=C(/C=C/c1ccc(N2CCOCC2)cc1)c1ccccc1`, the activity change, negative = inhibition was -2.68%.

Regarding `CC(C)(O/N=C(\C(=O)N[C@@H]1C(=O)N2C(C(=O)[O-])=C(C[n+]3ccccc3)CS[C@@H]12)c1csc(N)n1)C(=O)O`, the activity change, negative = inhibition is 1.97%.

Turning to `Cc1ccc(-c2c3c(=O)n(C)c(=O)n(C)c3cn2-c2ccccc2O)cc1`, the activity change, negative = inhibition was -32% (active).

As to `O=[N+]([O-])c1ccc(N=Cc2c(O)ccc3ccccc23)cc1`, the activity change, negative = inhibition was -37.8% (active).

Regarding `CC(C)Cn1c(N)c(C(=O)NCc2cccs2)c2nc3ccccc3nc21`, the activity change, negative = inhibition is -45.5% (active).

In the case of `O=C1C(c2ccccn2)=[N+]([O-])c2ccccc21`, the activity change, negative = inhibition is -40.5% (active).

Take `CCCCN1C(=O)/C(=C(/C#N)C(N)=O)c2ccccc21`: the activity change, negative = inhibition is -19.4%.

Consider `COc1ccc(NC(=O)CCn2ccnc2)c(OC)c1`, for which the activity change, negative = inhibition was 5.46%.

Take `N#CC1=C(N)Oc2n[nH]c(CSc3ccccc3)c2C12C(=O)Nc1ccccc12` (stereo not given): the activity change, negative = inhibition is -1.05%.

Regarding `Cc1ccc(C(=O)Nc2cccc3ncccc23)cc1[N+](=O)[O-]`, the activity change, negative = inhibition was 0.485%.

Regarding `Cc1ccc(/C=N/NC(=O)CNC(=O)COc2ccccc2)o1`, the activity change, negative = inhibition is 0.654%.

In the case of `CCN(CC)c1ccc(C(=O)Nn2c(C)nc3ccccc3c2=O)cc1`, the activity change, negative = inhibition was 2.59%.

Regarding `Clc1ccccc1-c1cc(NCCN2CCOCC2)ncn1`, the activity change, negative = inhibition was 2.16%.

Take `Cc1cc(C)c(/C=C2\C(=O)Nc3ccccc32)[nH]1`: the activity change, negative = inhibition is -3.49%.

Regarding `COc1ccc(N2CCN(C(=O)CCSCc3ccccc3F)CC2)cc1`, the activity change, negative = inhibition is 2.76%.

Regarding `O=S(=O)(Nc1ccc2cn[nH]c2c1)c1ccccc1`, the activity change, negative = inhibition is -8.07%.

Regarding `O=Cc1cn(-c2ccccc2)nc1-c1ccccn1`, the activity change, negative = inhibition is 0.364%.

Consider `COc1ccc(-c2c3c(=O)n(C)c(=O)n(C)c3cn2NC(C)=O)cc1`, for which the activity change, negative = inhibition is -2.71%.

`CCOC(=O)C1=NO[C@@]2(C=C(Br)C(=O)[C@H]3O[C@H]32)C1`: the activity change, negative = inhibition is 1.71%.

On to `CCOc1ccc(N(C)Cc2cc(=O)oc3ccc(OC)cc23)cc1`, for which the activity change, negative = inhibition was -3.63%.

For `COCc1cc(C)n(CC(=O)NCC2CCCO2)c(=O)c1C#N` (stereo not given), the activity change, negative = inhibition was 0.717%.

For `COc1cnc(SCc2ccc(Cl)c(Cl)c2)nc1Cl`, the activity change, negative = inhibition was 1.35%.
